Only some compounds are listed: those with a hit (about 11% of all), similar ones and a draw of the others.
JMJD2A Tudor – blocks the human JMJD2A Tudor domain; O75164; AlphaScreen JMJD2A-Tudor / H3K4me3 peptide binding; Potency, µM (top dose mostly 114 µM), for inactives: top-dose activity change, negative = inhibition, most hits filed as inhibitors; 390,000 compounds, 4.4% hits; AID 504339; further: potency means the concentration at half of the fitted maximal effect; on the % scale 0 is the no-effect control and ±100 the full control effect; nearly all actives have a fitted effect of over 50% in size
G9a block – G9a (human) methyltransferase inhibition. Q96KQ7. G9a H3K9 monomethylation, AlphaScreen, 2 h. Potency, µM (series often up to 102 µM), without a hit: top-dose activity, negative = inhibition, hits mostly inhibitors. 350,000 compounds, 8.8% hits. AID 504332; further: potency means the concentration at half of the fitted maximal effect; on the % scale 0 is the no-effect control and ±100 the full control effect; nearly all actives have a fitted effect of over 75% in size
Target sequence (Q96KQ7 913-1193 limits assumed): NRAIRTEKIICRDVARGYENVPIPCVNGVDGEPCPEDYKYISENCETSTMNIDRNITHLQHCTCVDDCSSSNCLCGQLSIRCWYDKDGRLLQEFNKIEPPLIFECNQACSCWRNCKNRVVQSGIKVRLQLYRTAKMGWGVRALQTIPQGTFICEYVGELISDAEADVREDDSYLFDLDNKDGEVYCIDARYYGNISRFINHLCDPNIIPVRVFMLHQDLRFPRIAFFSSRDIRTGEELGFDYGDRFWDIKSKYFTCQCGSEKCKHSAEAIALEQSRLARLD
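G9a (20 nM) preincubated 15 min RT with compounds, then 500 nM biotinylated H3K9 peptide and 20 uM SAM added; 2 h RT reaction. Monomethyl-H3K9 product detected by AlphaScreen with anti-H3K9me1 antibody, streptavidin donor and anti-rabbit IgG acceptor beads.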
PI5P4Ka inh – blocks human PI5P4K alpha kinase activity; P48426; PI5P4Kalpha enzyme, ADP-Glo luminescence, 60 min; hits give low values; max response, %; 330,000 compounds, 1.2% hits; active means max response of -50% or lower; inconclusive means between -30% and -50%; inactive means -30% or higher; further: value at the top dose of about 77 µM; on the % scale 0 is the no-effect control and ±100 the full control effect
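Enzyme plus substrate dispensed, test compounds pinned in, then ATP (5 microM final) added. After 60 min at RT, ADP-Glo reagent 1 for 45 min and reagent 2 for 30 min preceded luminescence imaging.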
HP1b binding inh – HP1-beta chromodomain-methylated histone interaction inhibition; P83916; AlphaScreen HP1-beta / biotin-H3K9me3 peptide binding; Potency, µM (top dose mostly 114 µM), for the others: top-dose activity change, negative = inhibition, most hits filed as inhibitors; 390,000 compounds, 0.56% hits; AID 540317; further: potency means the concentration at half of the fitted maximal effect; nearly all actives have a fitted effect of over 70% in size
Target sequence (P83916 whole entry, looked up): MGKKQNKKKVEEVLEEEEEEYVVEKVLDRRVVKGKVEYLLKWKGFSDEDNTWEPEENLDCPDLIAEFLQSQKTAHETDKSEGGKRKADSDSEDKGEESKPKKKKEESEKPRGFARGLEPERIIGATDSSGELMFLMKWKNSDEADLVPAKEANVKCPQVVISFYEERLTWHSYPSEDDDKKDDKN
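Compound inhibition of the preformed complex between 50 nM HP1-beta and 50 nM biotinylated H3K9me3 peptide was read by AlphaScreen. Buffer was PBS pH 7.4 with 0.01% Tween-20. Incubations ran 30 min at room temperature, with 10 ug/mL donor/acceptor beads.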
L3MBTL1 inh – inhibitors of human L3MBTL1; Potency, µM (titrated, usually from 57.1 µM), inactives show at the highest dose activity, negative = inhibition, most hits filed as inhibitors; 230,000 compounds, 0.66% hits; AlphaScreen L3MBTL1–H3K9me1 peptide binding; further: potency means the concentration at half of the fitted maximal effect; on the % scale 0 is the no-effect control and ±100 the full control effect; nearly all actives have a fitted effect of over 60% in size
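AlphaScreen assay: L3MBTL1 (50 nM final) was preincubated 30 min at room temperature with biotinylated H3(1-15)K9me1 peptide (75 nM final), then 30 min with library compounds; streptavidin donor and nickel chelate acceptor beads (10 ug/mL final) added, 30 min dark.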
BAZ2B block – BAZ2B (human) inhibition; Q9UIF8; AlphaScreen BAZ2B-H3K14Ac peptide displacement; AID 504333; 360,000 compounds, 4.4% hits; Potency, µM (series often up to 114 µM), without a hit: at the top dose activity change, negative = inhibition, usual class: inhibitors; further: potency means the concentration at half of the fitted maximal effect; on the % scale 0 is the no-effect control and ±100 the full control effect; nearly all actives have a fitted effect of over 60% in size
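AlphaScreen luminescence quantifies BAZ2B engagement of H3K14Ac peptide; the protein and biotinylated peptide are both at 50 nM final, buffer PBS pH 7.4 with 0.01% Tween-20, all steps at room temperature.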
* marks the source's active call; other numbers are inactive results; [ ] = remark or other dose. Unless noted, the call rests on the fitted dose curve; in most records, active means well fitted inhibition curve with a large enough effect; inconclusive means small, poorly fitted or top-dose-only effect; inactive means no such curve, though single readings can be large or run the other way.

For Oc1cccc2ccc[n+](CC(O)Cn3c4ccccc4c4ccccc43)c12 (stereo not given) the results were JMJD2A Tudor -35%, G9a block 7.9µM*, PI5P4Ka inh -2, HP1b binding inh -6%, L3MBTL1 inh -7% and BAZ2B block inconclusive.
For CNS(=O)(=O)c1cn(CC(=O)Nc2ccc(OC)cc2OC)cc1S(=O)(=O)NC the results were JMJD2A Tudor -4%, G9a block 0%[59 µM], HP1b binding inh 30% and BAZ2B block -13%.
For CCCCCCC(=O)Nc1ccc2nc3c(=O)n(C)c(=O)n(C)c3nc2c1C the results were JMJD2A Tudor -14%, G9a block -6%[59 µM], HP1b binding inh 8% and BAZ2B block 2%.
N#Cc1cccc(NC(=O)N2CCCC3(CCN(C(=O)c4cnccn4)CC3)C2)c1 was read as G9a block -3%[12.7 µM].
`O=C(NNc1ccccc1)c1ccccc1` gave JMJD2A Tudor -2%, PI5P4Ka inh -5 and HP1b binding inh 41%.
CCCCN(CCCNC(=S)NCCCc1cnc[nH]1)c1ccc(Br)cn1 was read as JMJD2A Tudor 50µM*.
CCC(C)NCCOCCOc1ccc(Br)cc1 (stereo not given) was read as JMJD2A Tudor 11µM*, G9a block inconclusive, PI5P4Ka inh 5, HP1b binding inh inconclusive and BAZ2B block 79µM*.
`COCCOC(=O)C1=C(C)OC(N)=C(C#N)C1c1cc2cccc(C)c2nc1Cl` (stereo not given) gave JMJD2A Tudor -23%, PI5P4Ka inh 1, HP1b binding inh 9%, L3MBTL1 inh 17% and BAZ2B block 50µM*.
For CC(=O)c1c(C)[nH]c(C(=O)Nc2cccc(C)n2)c1C the results were JMJD2A Tudor -21%, PI5P4Ka inh -1, HP1b binding inh 34% and BAZ2B block inconclusive.
`NC(=O)CC[C@H](NC(=O)c1ccc(F)cc1)C(=O)OCC(=O)NCc1ccc(F)cc1` gave JMJD2A Tudor 14µM*, G9a block -3%, PI5P4Ka inh -17, HP1b binding inh -9%, L3MBTL1 inh 5% and BAZ2B block 0%.
For Cc1ccc2c(c1)C(=O)C(=O)N2CCCOc1ccccc1 the results were JMJD2A Tudor 56µM*, G9a block 35µM*, PI5P4Ka inh 4, HP1b binding inh inconclusive, L3MBTL1 inh inconclusive and BAZ2B block 50µM*.
`O=C(NCc1n[nH]c(=S)n1-c1ccc(Br)cc1)c1ccc(S(=O)(=O)N2CCCCC2)cc1` gave JMJD2A Tudor -33%, G9a block 7.9µM*, PI5P4Ka inh 2, HP1b binding inh -15% and BAZ2B block -19%.
COc1ccc(C(=O)CSc2nnc3ccccn23)cc1OC was read as JMJD2A Tudor -16%, G9a block 2%[59 µM], PI5P4Ka inh 2, HP1b binding inh 75% and BAZ2B block -1%.
`CCc1ccc(S(=O)(=O)c2nnn3c2nc(NCCNC(C)=O)c2cc(Cl)ccc23)cc1` gave JMJD2A Tudor -8%, G9a block 9%[59 µM], HP1b binding inh 21% and BAZ2B block -1%.
For CC(C)(C)c1ccc(C(=O)NCC(=O)OC(C(=O)Nc2cc(C(F)(F)F)ccc2Cl)c2ccccc2)cc1 (stereo not given) the results were JMJD2A Tudor -21%.
CCOC(=O)c1sc2nccc(N(C)C)c2c1N=CNOC was read as JMJD2A Tudor 25µM*, G9a block 4%, PI5P4Ka inh -6, HP1b binding inh 37% and BAZ2B block 22%.
`Cc1cc(OCC(=O)Nc2sc3c(c2C(N)=O)CCCC3)ccc1C(C)C` gave JMJD2A Tudor -23%, G9a block 30%[59 µM], HP1b binding inh -9% and BAZ2B block 1%.
Screening CCOc1cc(C(=S)N2CCOCC2)ccc1OS(=O)(=O)c1ccc(C)cc1 returned JMJD2A Tudor -28%, G9a block 35µM*, PI5P4Ka inh 0, HP1b binding inh -17%, L3MBTL1 inh -10% and BAZ2B block -31%.
Screening O=C(NCc1ccccc1)c1ccc2c(=O)[nH]c3c(C(=O)NCC4CCCO4)sc(=S)n3c2c1 (stereo not given) returned JMJD2A Tudor inconclusive, G9a block 45µM*, PI5P4Ka inh -17, HP1b binding inh inconclusive, L3MBTL1 inh 5% and BAZ2B block 40µM*.
`COc1cc(/C=C/c2[nH]c(=O)[nH]c(=O)c2[N+](=O)[O-])cc(OC)c1O` gave JMJD2A Tudor -12%, G9a block 9%, PI5P4Ka inh -88*, HP1b binding inh 20%, L3MBTL1 inh 0% and BAZ2B block -25%.
Screening CC1(C)CC(C)(c2ccc(O)cc2O)N(c2cccc(Cl)c2)C(=S)N1 (stereo not given) returned JMJD2A Tudor inconclusive, G9a block inconclusive, PI5P4Ka inh -21, HP1b binding inh -14%, L3MBTL1 inh -4% and BAZ2B block inconclusive.
For Cc1ccc(S(=O)(=O)N2C(=O)C(C)SC2=Nc2ccccc2)cc1 (stereo not given) the results were JMJD2A Tudor -12%, G9a block 0%, PI5P4Ka inh 5, HP1b binding inh 5%, L3MBTL1 inh 1% and BAZ2B block 2%.
For Nc1nc(NCCc2ccccc2)c2[nH]cnc2n1 the results were JMJD2A Tudor -25% and HP1b binding inh 66%.
`COc1ccc(CN(C(=O)Cc2coc3ccc(C)cc23)C2CCS(=O)(=O)C2)cc1` (stereo not given) gave JMJD2A Tudor -32%, G9a block -3%[59 µM], HP1b binding inh 2% and BAZ2B block -9%.
For CC(=O)c1ccc(OCC(=O)Nc2ccccc2N2CCCC2)cc1 the results were JMJD2A Tudor -26%, PI5P4Ka inh 3, HP1b binding inh 13% and BAZ2B block inconclusive.
Screening Cc1cc(=O)[nH]c(NN=C(CC(C)C)CC(C)C)n1 returned JMJD2A Tudor inconclusive, G9a block inconclusive, PI5P4Ka inh -2, HP1b binding inh -1%, L3MBTL1 inh 12% and BAZ2B block 11%.
`O=C(O)c1ccc(COc2ccccc2/C=C2\NC(=O)N(Cc3ccccc3F)C2=O)cc1` gave JMJD2A Tudor 40µM*, G9a block inconclusive, PI5P4Ka inh -25, HP1b binding inh inconclusive, L3MBTL1 inh -13% and BAZ2B block -23%.

Screening results (PubChem)
